LmPK inh: qHTS Assay for Inhibitors of Leishmania Mexicana Pyruvate Kinase (LmPK) | Q27686 | purified LmPK, Kinase-Glo ATP luminescence, 1 h | Potency, µM (highest dose often 57.5 µM), without a hit: at the highest dose activity change, negative = inhibition, most hits filed as inhibitors | 290,000 compounds, 0.37% hits; further: potency means the concentration at half of the fitted maximal effect; on the % scale 0 is the no-effect control and ±100 the full control effect
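Purified LmPK (0.1 nM) with 0.5 mM PEP and 0.1 mM ADP in imidazole buffer pH 7.2 with MgCl2/KCl, 1 h at room temperature. ATP formed was read by luciferase luminescence and normalized to no-enzyme and uninhibited controls.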
Sm TGR inh: qHTS Assay for the Inhibitors of Schistosoma Mansoni Peroxiredoxins | purified TGR, DTNB reduction, TNB absorbance 405 nm | Potency, µM (highest dose often 114 µM), for inactives: at the highest dose activity change, negative = inhibition, actives largely listed as inhibitors | 360,000 compounds, 3% hits; further: potency means the concentration at half of the fitted maximal effect; on the % scale 0 is the no-effect control and ±100 the full control effect; nearly all actives have a fitted effect of over 60% in size
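TGR 20 nM + NADPH 100 uM (dispensed conc.), cpd preinc 15 min RT; start with NADPH (500 uM addition) then DTNB (15 mM addition). Kinetic TNB absorbance, 405 nm filter. Four-parameter Hill fit across titration.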
TbPYK inhibitor: qHTS of Trypanosoma Brucei Inhibitors; pyruvate kinase (Trypanosoma brucei), Q57TT1; TbPYK enzyme, Kinase-Glo Plus ATP luminescence, 45 min; Potency, µM (doses to about 76.8 µM), for the others: top-dose activity, negative = inhibition, actives largely listed as inhibitors; 410,000 compounds, 0.12% hits; further: potency means the concentration at half of the fitted maximal effect; on the % scale 0 is the no-effect control and ±100 the full control effect; nearly all actives have a fitted effect of over 50% in size
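Readout: single end-point luminescence (Kinase-Glo Plus, 10 min). Reaction conditions were TbPYK/substrate plus 130 uM ADP, 45 min at RT, pH 7.2 TEA buffer. No-enzyme wells served as controls, and data were normalized before concentration-response fitting.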
CHX counter: Cycloheximide Counterscreen for Small Molecule Inhibitors of Shiga Toxin; cell reporter, cycloheximide protein synthesis inhibition counterscreen; max response, %; 300,000 compounds, 12% hits; AID 2314, 2010; in the data active means max response mostly above about 13%, no sharp cut-off; inactive means mostly below about 14%; further: read at 38.3 µM for the half of the compounds with a filed dose; 0% is about no effect
Shiga inhibitor: A qHTS for Small Molecule Inhibitors of Shiga Toxin; Vero cells, Shiga toxin protein synthesis inhibition reporter; inhibition, % at 38.7 µM; 290,000 compounds, 9.2% hits; in the data active means inhibition mostly above about 28%, no sharp cut-off; inactive means mostly below about 43%; further: 0% is about no effect
Giardia FBPA inh: qHTS Assay for Inhibitors of Fructose-1,6-bisphosphate Aldolase from Giardia Lamblia. Potency, µM (titrated, usually from 59.6 µM), without a hit: top-dose activity, negative = inhibition, most hits filed as inhibitors. AID 2451, 2010. purified Giardia FBPA. 290,000 compounds, 0.71% hits; further: potency means the concentration at half of the fitted maximal effect; on the % scale 0 is the no-effect control and ±100 the full control effect; nearly all actives have a fitted effect of over 55% in size
Target sequence (A8B2U2 whole entry, looked up): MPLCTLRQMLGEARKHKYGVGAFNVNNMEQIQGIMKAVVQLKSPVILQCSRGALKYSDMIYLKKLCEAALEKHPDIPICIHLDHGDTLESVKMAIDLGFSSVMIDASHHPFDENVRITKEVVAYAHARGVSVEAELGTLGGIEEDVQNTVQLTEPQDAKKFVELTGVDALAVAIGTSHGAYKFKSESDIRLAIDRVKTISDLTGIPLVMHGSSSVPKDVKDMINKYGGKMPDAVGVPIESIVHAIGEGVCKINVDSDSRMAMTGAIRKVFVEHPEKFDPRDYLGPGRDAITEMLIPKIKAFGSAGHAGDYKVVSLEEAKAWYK
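Giardia FBPA (40 nM reagent) was preincubated 10 min at RT with compound (up to 57.5 uM final), then substrate plus GAPDH/TPI/NAD/arsenate coupling system with diaphorase/resazurin was added; resorufin fluorescence (525/598 nm) was read after 20 min.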
* marks the source's active call; other numbers are inactive results; ? = inconclusive; . = no result shown; + = active, no number; [ ] = remark or other dose. Many of the other results were omitted from the sample, so hits are more common in it than they were. Unless noted, the call rests on the fitted dose curve; in most records, active means well fitted curve in the direction sought with a large enough effect; inconclusive means small, poorly fitted or top-dose-only effect, or another doubt; inactive means no such curve, though single readings can be large; an effect the other way counts as inactive or inconclusive.

SMILES	LmPK inh	Sm TGR inh	TbPYK inhibitor	CHX counter	Shiga inhibitor	Giardia FBPA inh
COc1ccc(S(=O)(=O)N/N=C(/C)c2ccco2)cc1	-13%	-12%	0%	56*	130*	.
COC(=O)c1cc2c(s1)c1cnn(Cc3ccccc3F)c(=O)c1n2C	.	2%	.	.	.	.
CN(C)c1ccc(/C=c2\sc3n(c2=O)CCCN=3)cc1	?	-13%	-17%	25*	13	0%
O=C(/C=C\Nc1ccccn1)c1ccccc1	13µM*	-3%	-16%	17	55*	2%
O=C(OCCn1c(=S)sc2ccccc21)c1ccccc1	.	.	-13%	.	.	.
N#CC1=C(Nc2ccccc2Cl)SC(c2ccccc2O)NC1=O (stereo unspecified)	-10%	-6%	-10%	-4	5	?
COc1cc(CNc2ccc3[nH]c(=O)[nH]c3c2)cc(Cl)c1OCc1ccc(F)cc1	.	-7%	-3%	.	.	.
CC(=O)NC(CC(=O)N1CCCC1)c1ccccc1 (stereo unspecified)	.	.	1%	.	.	.
Cc1noc(C)c1CSCC(=O)Nc1cc(S(=O)(=O)N2CCOCC2)ccc1OC(C)C	.	16%	0%	.	.	.
COc1ccc(/C(=N\Nc2ccccc2C(=O)O)c2ccccc2)cc1	14%	-28%	-3%	29*	169*	1%
Cc1c(C#N)c(NC(=O)CCl)n(Cc2ccc(F)cc2)c1C	9%	4.5µM*	2%	36	3	?
O=C(NCCc1ccc(Cl)cc1)C(=O)NCC(c1cccs1)S(=O)(=O)c1cccs1 (stereo unspecified)	.	25µM*	-7%	.	.	.
O=C(Cc1ccc(Nc2nc3ccc(Br)cc3[nH]2)cc1)NCCc1cccs1	6%	1%	-1%	15*	19	20%
COc1ccccc1Cn1c(-c2ccco2)nc2nc3ccccc3nc21	.	.	1%	.	.	.
Cc1[nH]c2ccccc2c1/C=N/NC(=O)c1ccccc1	-10%	-2%	0%	42*	51*	2%
COc1cccc(CNC(=O)Cn2c(=O)cc(C)c3c(C)nn(C)c32)c1OC	.	-2%	-1%	.	.	.
O=C1CC(c2ccccc2)CN1C(=O)c1ccccc1 (stereo unspecified)	10%	4%	9%	16*	38	13%
CC(=O)Nc1cncc(-c2ccccc2N(C)C)n1	.	.	-6%	.	.	.
Fc1cccc(NC(=S)Nc2cccc3ccccc23)c1	-9%	-14%	-5%	-2	-21	.
COc1cc(OC)c(NC(=O)n2ncc3cc(Cl)ccc32)cc1Cl	.	7%	-2%	.	.	.
CC(=O)Nc1ccc(S(=O)(=O)NCCC(=O)OC(C)C(=O)NC2(C#N)CCCCC2)cc1 (stereo unspecified)	.	2%	0%	.	.	.
COC(=O)Nc1ccc2c(c1)Nc1ccccc1CC2	8%	0%	-3%	+	.	10%
COc1ccc2c(CN3CC=C(c4ccccc4)CC3)cc(=O)oc2c1	-1%	?	?	29*	22	0%
C=C(C(=O)C(C)(C)O)C(O)c1ccc([N+](=O)[O-])cc1 (stereo unspecified)	.	.	.	.	.	-4%
C/C(=N\NC(=S)NCc1ccccc1)c1ccc(C#N)cc1	1%	3%	-3%	-2	-5	-5%
SMILES	LmPK inh	Sm TGR inh	TbPYK inhibitor	CHX counter	Shiga inhibitor	Giardia FBPA inh
Cc1cc(/C(N)=N/OC(=O)Nc2ccccc2)no1	-11%	8%	-12%	24*	42*	8%
Cn1cc(CCNC(=O)c2ccc3nc(Cc4ccccc4F)oc3c2)cn1	3%	5%	5%	30*	92*	-1%
COc1ccccc1OCC#CCN1CCCCCC1	9%	-23%	-2%	-1	16	?
CN(Cc1cn[nH]c1-c1ccc(-c2ccccc2)cc1)CC1CCOCC1	1%	6%	-4%	17*	38	9%
CC(=O)c1ccc(NC(=O)C2CCC(CNS(=O)(=O)c3ccc4c(c3)CCCC(=O)N4)CC2)cc1 (stereo unspecified)	.	5%	1%	.	.	.
S=c1[nH]cc(-c2ccc(Cl)cc2)n1Cc1ccccc1	-9%	10%	3%	14*	13	7%
Cc1ccc(NC(=O)C2C3C=CC(O3)C2C(=O)O)cc1C (stereo unspecified)	3%	-31%	4%	52*	.	-3%
Cc1ccc(NC(=S)N2CCCC(c3nc4ccccc4[nH]3)C2)cc1 (stereo unspecified)	4%	.	-4%	7	-7	0%
O=C(NCC1CCCCC1)c1ccc(F)cc1Cl	-5%	?	5%	57*	89*	1%
Cc1ccc(C(=O)N(C)Cc2ccc(N3CCOCC3)cc2)cc1S(=O)(=O)NCc1ccccc1	.	?	2%	.	.	.
O=C(Nc1ccccc1)N(Cc1cccs1)c1ccc(Cl)cc1	.	-1%	-1%	.	.	.
CC(CN1CCCCC1)OC(=O)c1ccc2c(c1)OCCO2 (stereo unspecified)	-3%	9%	2%	43*	70*	.
O=c1/c(=C\c2ccc(F)cc2)sc2n1CCCN=2	-6%	-1%	-3%	43*	93*	-1%
Cc1ccc(C(=O)OCC(=O)NC2CCCCCC2)c(C)c1	.	1%	3%	.	.	.
S=C(N/N=C/c1ccc(Br)cc1)N1CCCCC1	2%	0%	-16%	40*	64*	?
Cc1cc(C)nc(NC(=S)Nc2cccc(F)c2)c1	-1%	-1%	0%	3	20	1%
CCc1nc2c(OCc3cc(Cl)cc(Cl)c3)cccn2c1N(C)C(=O)c1ccc(C)cc1	.	.	4%	.	.	.
O=C(Nc1cccc(C(F)(F)F)c1)C1CCN(S(=O)(=O)c2cccc3nsnc23)CC1	.	19%	5%	.	.	.
Cc1ccc(C)c(OCCC(=O)N(C)CC(=O)Nc2c(C)cccc2C)c1	.	-7%	0%	.	.	.
Cc1ccc(NC(=O)CSc2ccccc2NC(=O)c2ccccc2Cl)cc1Cl	1%	-13%	-1%	18*	26	-1%
CC(C)c1ccc(C(=O)Nc2ccc(N3CCOCC3)cc2)cc1	0%	-7%	-6%	8	15	-1%
O=C(Nc1ccccc1F)n1ncc2cc(Cl)ccc21	0%	-3%	3%	12*	26	15%

High-throughput results deposited in PubChem BioAssay by National Center for Advancing Translational Sciences (NCATS).
